# Measurements taken from PubChem BioAssay AID2401 (Southern Research Specialized Biocontainment Screening …, 2010).
# The whole screen tested about 2,200 compounds, of which about 530 (24%) were called active.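 How the source made its calls: active means inhibition above a set limit at one or more concentrations of the dose series; inactive means inhibition under that limit at every dose.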 Not all results are given here. Measured potencies and affinities stand elsewhere.
# Test: S. Typhimurium nonspecific reporter signal inhibition – Salmonella Typhimurium, GFP fluorescence, counter-screen for PhoP regulon inhibitor project, dose response (AID 2401);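 further: S. typhimurium with Mg-insensitive nmpC-GFP reporter grown at 10 µM Mg2+; drop in reporter fluorescence reflects general culture growth inhibition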
# Conditions: 4 h; series mostly up to 150 µM; inhibition: at the top concentration
row,SMILES,inhibition
1,CCOC(=O)C1=C(C)N(CCO)C(=O)NC1c1cccc(O)c1 (stereo not drawn),-19% (inactive)
2,CCCNC(=O)CSc1nnc(C)s1,10.8% (inactive)
3,Cc1nc2c(Cl)cccc2c2c1CC(CBr)O2 (stereo not drawn),5.62% (inactive)
4,CCC1=NNc2cccc3c(OC)ccc1c23,-26.2% (inactive)
5,COc1ccc(-c2c/c(=N\c3nc(-c4ccccc4)c(C)s3)c3ccccc3o2)cc1O,-15.5% (inactive)
6,COC(=O)c1c(C)oc2ccc(NS(=O)(=O)c3cccs3)cc12,2.36% (inactive)
7,O=C(CCNS(=O)(=O)c1cccc2nsnc12)NCc1cccs1,-14.8% (inactive)
8,O=C(NCc1cccs1)[C@@H]1CSC2c3ccccc3C(=O)N21 (stereo partly drawn),28.7% (inactive)
9,Nc1cc(N)nc(SCc2cc(=O)oc3cc4c(cc23)CCC4)n1,-3.12% (inactive)
10,CCCn1c(SCC(=O)c2c(C)[nH]c(C)c2C(=O)OCC)nc2ccccc21,-10.8% (inactive)
11,O=C(CCCN1C(=O)CCC1=O)Nc1ccc2c(c1)OCCO2,-25.4% (inactive)
12,CCCCn1nnnc1NCc1cc(OC)c(OC)cc1OC,1.8% (inactive)
13,CCCCCNS(=O)(=O)c1cc(C)ccc1OC,11.8% (inactive)
14,Cc1ccc(S(=O)(=O)NCCC(=O)OCn2nnc3ccccc3c2=O)cc1,16.9% (inactive)
15,COc1ccc(-c2nnn(CC(=O)N(Cc3ccco3)C(C(=O)NCC3CCCO3)c3ccco3)n2)cc1 (stereo not drawn),-3.17% (inactive)
16,COC(=O)c1cc(C#N)c(Oc2ccc(F)cc2)nc1C,-28.6% (inactive)
17,O=C1C(c2ccc(F)cc2)N(Cc2ccc3c(c2)OCO3)C(=O)CN1C1CCCCCC1 (stereo not drawn),-9.71% (inactive)
18,Cc1ccc(-c2[nH]c(-c3ccc(Cl)cc3)nc2SCC(=O)NCC2CCCO2)cc1 (stereo not drawn),-16.1% (inactive)
19,COc1cc(C(=O)NC(=S)Nc2ccc3oc(=O)ccc3c2)cc(OC)c1OC,-9.48% (inactive)
20,Cc1nc(N2CCN(c3ccccc3)CC2)nc2c1C(=O)CC(C)C2 (stereo not drawn),6.48% (inactive)
21,O=C(Nc1ccc2oc(-c3ccc(Cl)c(Cl)c3)nc2c1)c1ncn[nH]1,-27.4% (inactive)
22,O=C(NCc1ccccn1)c1cn(-c2ccccc2)nc1-c1ccc(Cl)cc1,-22% (inactive)
23,CCc1ccc(C(c2c(C)nn(-c3ccccc3)c2N)c2c(C)nn(-c3ccccc3)c2N)cc1,-10% (inactive)
24,O=C(OCc1ccccc1)c1cn(-c2ccccc2)nc1-c1ccncc1,-10.6% (inactive)
25,O=C(COC(=O)c1cn(-c2ccccc2)nc1-c1ccccc1)c1cccc([N+](=O)[O-])c1,-12.4% (inactive)

row,SMILES,inhibition
1,C/C(=N\N=C(/N)SC1CC(=O)N(c2cccc(Cl)c2)C1=O)c1cccs1 (stereo not drawn),-4.01% (inactive)
2,Cc1ccc(-n2ncc3c(N4CCN(c5ccccc5)CC4)ncnc32)c(C)c1,-12.6% (inactive)
3,Cc1ccccc1-n1c(=O)c2ccccc2n2cnnc12,-24.8% (inactive)
4,CCCn1nnc(NC(=O)c2ccc(Br)o2)n1,-19.7% (inactive)
5,Cc1cc([N+](=O)[O-])cc2ncccc12,-4.59% (inactive)
6,O=C(NCc1cccnc1)c1ccc(Cl)cc1[N+](=O)[O-],6.59% (inactive)
7,Cc1ccc(NC(=O)COc2ncnc3c(Cl)cc(Cl)cc23)cc1[N+](=O)[O-],-22% (inactive)
8,CC1(C)CC(=O)C2=C(C1)N(c1ccc(F)cc1)C(N)=C(C#N)C2c1cccs1 (stereo not drawn),-18.1% (inactive)
9,CCn1c(=O)c(=O)[nH]c2cc(C(=O)NCC3CCCCC3)ccc21,-7.98% (inactive)
10,O=c1c2c([nH]c3ccccc13)CCCCC2,-0.51% (inactive)
11,Cc1cc(NC(=O)c2ccco2)ccc1-n1cnnn1,-14.6% (inactive)
12,c1ccc(CSc2nnc(-c3ccncc3)o2)cc1,3.63% (inactive)
13,O=C1Nc2ccc(F)cc2C12SCCS2,-12.3% (inactive)
14,CC(=S)c1c(C)cc2cc(C)ccn12,-38.8% (inactive)
15,COc1ccc(N=c2cc(-c3ccc(OC)cc3)oc3ccccc23)cc1,-12.5% (inactive)
16,CN1C(=S)N(c2ccccc2)C(=O)/C1=C/c1ccco1,-8.7% (inactive)
17,CCn1c(SCc2ccc(F)cc2)nc2ccccc2c1=O,-22.1% (inactive)
18,COC(=O)c1ccc(CSc2nnnn2-c2ccccc2)o1,4.19% (inactive)
19,CCOc1ccc(Nc2nc(NCCN3CCOCC3)nc(OC)n2)cc1,-17.3% (inactive)
20,Nc1ccc(Nc2ccccc2)c(Cl)c1,-8.73% (inactive)
21,CCOc1ccc(CNc2ccc(N3CCCC3)cc2)cc1,21.9% (inactive)
22,CCc1ccc(Nc2nc(N)nc(CSc3nc4ccccc4s3)n2)cc1,-23.1% (inactive)
23,Cc1cccc(Nc2nc(N)nc(CN3CCN(c4ccccc4)CC3)n2)c1,-9.51% (inactive)
24,CCOC(=O)c1cnc2ccccc2c1Nc1ccc2c(c1)OCCO2,-19.4% (inactive)
25,C=CCN=C(NC#N)SCc1ccccc1Cl,0.33% (inactive)

row,SMILES,inhibition
1,Cc1ccc(NC(=O)C2CC(=O)NC(N3CCCCC3)=N2)cc1Cl (stereo not drawn),10.1% (inactive)
2,COC(=O)N1CCN(c2ccc(Cl)c(Cl)c2)CC1,-11.4% (inactive)
3,O=C(COc1ncnc2sccc12)N1CCN(S(=O)(=O)c2ccc(Cl)cc2)CC1,12.2% (inactive)
4,CC1CCN(C(c2cc3cc4c(cc3[nH]c2=O)OCO4)c2nnnn2CC2CCCO2)CC1 (stereo not drawn),-19.9% (inactive)
5,CCOC(=O)C[n+]1c(C)sc2ccc(OC)cc21,-45.4% (inactive)
6,COc1ccc(C)cc1Nc1nc(-c2c(C)[nH]c3ccccc23)cs1,30.2% (inactive)
7,CCOC(=O)c1c(N)ssc1=S,-9.18% (inactive)
8,O=c1[nH]c(NCc2ccco2)nnc1Cc1ccccc1Cl,-24.5% (inactive)
9,N/C(=N\OC(=O)c1ccc(F)cc1)c1nonc1N,-17.4% (inactive)
10,O=C(c1ccccc1)N1CCN(c2ccc([N+](=O)[O-])c(NCc3ccco3)c2)CC1,-6.39% (inactive)
11,O=C(NC(=Nc1ccccc1)N1CCOCC1)Nc1ccccc1,-21.2% (inactive)
12,COc1ccc(C(=O)On2c(-c3ccc(Br)cc3)nc3ccccc3c2=O)cc1,17.4% (inactive)
13,Cc1cc(-c2csc(N)n2)c(C)n1-c1ccccc1,30% (inactive)
14,N#CC1=C(N)N=C(SCc2cccc3ccccc23)C(C(N)=O)C12CCCCC2 (stereo not drawn),2.06% (inactive)
15,CCCCC1CCC(C(=O)Nc2ccccc2)CC1 (stereo not drawn),-1.73% (inactive)
16,Cc1ccc(CCNC(=O)C2CCCN(S(=O)(=O)c3c(C)noc3C)C2)cc1 (stereo not drawn),-15.8% (inactive)
17,c1ccc2c(c1)ncn2CCCCOc1ccc2c(c1)CCC2,11.7% (inactive)
18,O=C(c1ccc(CSc2nc3ccncc3[nH]2)cc1)N1CCN(c2cccc(Cl)c2)CC1,-35.7% (inactive)
19,CC(=O)N1N=C(c2ccco2)CC1c1ccc(Br)cc1 (stereo not drawn),26.9% (inactive)
20,OCCCNc1nc(-c2ccc(Cl)cc2)nnc1-c1ccc(Br)cc1,8.64% (inactive)
21,CC(C)[C@@H]1CC[C@@H](C)C[C@H]1OC(=O)C[n+]1cc(-c2ccc(Cl)cc2)n2c1CCCCC2,22.9% (inactive)
22,COc1ccc(-n2c(CNc3ccc(C)cc3)nnc2SCc2ccccc2)cc1,-8.88% (inactive)
23,Cn1cc(-c2nnnn2-c2cccc(C(F)(F)F)c2)c(C(F)(F)F)n1,-2.59% (inactive)
